In PubChem BioAssay (NCATS) one finds Potency, outcome and max response data, which are given here for four compounds.

The target in one experiment is Furin (Homo sapiens) (UniProt P09958). As to the kind of experiment: Furin counterscreen qHTS for Zika virus inhibitors (AID 1347149).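 Also: purified recombinant full-length human furin enzyme at 5 nM; fluorescence gain from furin cutting a BOC-RVRR-AMC peptide substrate over 15 min; top concentration of the series differs between compounds; plate controls were no-inhibitor control for no effect and no-enzyme control for full effect; nearly all actives have a fitted effect of over 70% in size.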 Put shortly:
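Counterscreen measures cleavage of 2 microM BOC-RVRR-AMC, below its ~15 microM Km, by 5 nM full-length human furin at pH 7.0 after a 15-min compound preincubation. Inhibition derives from the 15-min fluorescence increase at 37C.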

The subject of experiment [1] is Zika virus NS2B-NS3 protease (unlinked). Description: Optimization of GU AMC qHTS for Zika virus inhibitors: Unlinked NS2B-NS3 protease assay (AID 1347151).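 Also: 0% = no-inhibitor control and -100% = no-enzyme control; nearly all actives have a fitted effect of over 80% in size.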 A digest of the protocol: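 Fluorescence gain (340/450 nm) over 15 min at room temperature, ~20% conversion, gave percent inhibition fitted to a 4-parameter Hill equation; enzyme was unlinked NS2B-NS3 (25 nM final), pH 8.0 Tris buffer.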

The nature of experiment [2]: Vero cells viability qHTS for Zika virus inhibitors (AID 1347167). Also: % is scaled to controls: 0 for no effect and ±100 for the full control effect. A digest of the protocol: (§1)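 qHTS titration; 24-48 h compound exposure, 37 degrees C/5% CO2; DMEM, 4% FBS; CellTiter Glo ATP luminescence.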
Experiment [3] in a line: HepG2 cells viability qHTS for Zika virus inhibitors (AID 1347168). Also: % is scaled to controls: 0 for no effect and ±100 for the full control effect. A digest of the protocol: as §1
Experiment [4] in a line: Tertiary RLuc qRT-PCR qHTS assay for Zika virus inhibitors (AID 1347169). Also: potency is read from the fitted curve at half-maximal effect; nearly all actives have a fitted effect of over 55% in size. Put shortly:
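Orthogonal cell-based readout: luminescence measured 1-1.5 hrs after adding live-cell Renilla substrate to Vero cells that had been infected with ZIKV-RLuc (MOI 1-2) post-compound, incubated 48-72 hrs at 37 degrees C.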

The next experiment has as its system KB-3-1. Description: Cytotoxic Profiling of Annotated Libraries Using Quantitative High-Throughput Screening (AID 1296008). Also: % is scaled to controls: 0 for no effect and ±100 for the full control effect; nearly all actives have a fitted effect of over 60% in size. The note with it: Five cell lines viability, CellTiter-Glo ATP luminescence, 48-72 h; max response: hits give low values. Put shortly:
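Cells exposed to compounds for 48 or 72 hr at 37 degrees Celsius. Viability read as ATP-coupled luminescence with CellTiter-Glo after 10 min at room temperature.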

A short description of experiment [5]: qHTS Assay for Identifying Gametocytocidal Compounds (AID 743244).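 Also: % is scaled to controls: 0 for no effect and ±100 for the full control effect; actives lower the fluorescent signal which means gametocytes are killed.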 The note with it: P. falciparum 3D7 stage III-V gametocytes, alamarBlue, 72 h; max response: hits give low values. Put shortly:
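Stage III–V gametocytes of P. falciparum 3D7 were seeded at 20,000 cells/well onto pre-dispensed compounds. After 72 h, 37 °C, 5% CO2, alamarBlue was added for another 24 h.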

A short description of experiment [6]: P-glycoprotein substrates identified in KB-8-5-11 adenocarcinoma cell line, qHTS therapeutic library screen (AID 1346987). Also: nearly all actives have a fitted effect of over 65% in size. Also: potency is read from the fitted curve at half-maximal effect. Put shortly: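 Compounds are pinned in dose-response onto KB-8-5-11 cells (500 cells/well, colchicine-free medium) and left 72 h at 37 degree C. CellTiter-Glo luminescence then yields AC50 values.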
The test system of another experiment is astro. Description: Drug repurposing screens with cells derived from glioblastoma tumor samples (AID 1345199). Also: % is scaled to controls: 0 for no effect and ±100 for the full control effect; nearly all actives have a fitted effect of over 40% in size. The note with it: viability, ATP luminescence, 48 h; series mostly up to 45.9 µM. Put shortly: (§2)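 Primary testing used CD133+ neurospheres from four GBM patients, seven concentrations, 48 h exposure and ATP-based viability; confirmation added three slower-growing patient lines.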

Experiment [7] deals with Zika virus NS2B-NS3 protease (linked construct). Description: Confirmatory screen NINDS AMC qHTS for Zika virus inhibitors (AID 1347152).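 Also: top concentration of the series differs between compounds; 0% = no-inhibitor control and -100% = no-enzyme control; nearly all actives have a fitted effect of over 70% in size.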 Put shortly: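 IC50s from 4-parameter Hill fits of percent inhibition, based on AMC fluorescence gain (340/450 nm) over 15 min with 10 microM Bz-Nle-KRR-AMC. Enzyme: 1 nM linked NS2B-NS3 in Tris-HCl pH 8.0; 15-min compound preincubation.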

Experiment [8] has as its system Zika virus NS2B-NS3 protease (unlinked complex). As to the kind of experiment: Confirmatory screen GU AMC qHTS for Zika virus inhibitors (AID 1347153).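 Also: percent inhibition with 0% = no inhibitor control and 100% = no enzyme control; nearly all actives have a fitted effect of over 70% in size.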 A digest of the protocol:
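Fluorescence change (ex 340/em 450 nm) over 15 min, ~20% substrate conversion, normalized to no-inhibitor and no-enzyme controls, then Hill-fitted. Unlinked protease at 25 nM; AMC peptide 10 µM.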

Experiment [9] in a line: Confirmatory screen NINDS Rhodamine qHTS for Zika virus inhibitors (AID 1347161).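 Also: purified Zika NS2B-NS3 protease with linked NS2B cofactor domain and Rhodamine110 peptide substrate; plate controls were no-inhibitor control for no effect and no-enzyme control for full effect; nearly all actives have a fitted effect of over 60% in size.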 A digest of the protocol: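 Percent inhibition, normalized to uninhibited and enzyme-free controls, is fitted to a 4-parameter Hill equation. Fluorescence change comes from a 15-min cleavage of 1.5 microM bis-peptide Rhodamine110 substrate by 25 nM linked NS2B-NS3 at room temperature.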
The nature of experiment [10]: Drug repurposing screens with cells derived from glioblastoma tumor samples (AID 1345199). Also: % is scaled to controls: 0 for no effect and ±100 for the full control effect; nearly all actives have a fitted effect of over 40% in size. The note with it: GBM patient neurospheres viability, ATP luminescence, 48 h; Potency: tumour line A; series mostly up to 45.9 µM. A digest of the protocol: as §2

Structures are written as SMILES. Records with an inconclusive call do not appear. A number with no mark means an inactive call. The source made the active and inactive calls. Calls follow the shape of the dose curve; as a rule, active = well fitted curve in the direction sought with a large enough effect; inconclusive = small, poorly fitted or top-dose-only effect, or another doubt; inactive = no such curve, though single readings can be large; an effect the other way counts as inactive or inconclusive.

Chain of Furin (Homo sapiens) (P09958 whole entry, looked up): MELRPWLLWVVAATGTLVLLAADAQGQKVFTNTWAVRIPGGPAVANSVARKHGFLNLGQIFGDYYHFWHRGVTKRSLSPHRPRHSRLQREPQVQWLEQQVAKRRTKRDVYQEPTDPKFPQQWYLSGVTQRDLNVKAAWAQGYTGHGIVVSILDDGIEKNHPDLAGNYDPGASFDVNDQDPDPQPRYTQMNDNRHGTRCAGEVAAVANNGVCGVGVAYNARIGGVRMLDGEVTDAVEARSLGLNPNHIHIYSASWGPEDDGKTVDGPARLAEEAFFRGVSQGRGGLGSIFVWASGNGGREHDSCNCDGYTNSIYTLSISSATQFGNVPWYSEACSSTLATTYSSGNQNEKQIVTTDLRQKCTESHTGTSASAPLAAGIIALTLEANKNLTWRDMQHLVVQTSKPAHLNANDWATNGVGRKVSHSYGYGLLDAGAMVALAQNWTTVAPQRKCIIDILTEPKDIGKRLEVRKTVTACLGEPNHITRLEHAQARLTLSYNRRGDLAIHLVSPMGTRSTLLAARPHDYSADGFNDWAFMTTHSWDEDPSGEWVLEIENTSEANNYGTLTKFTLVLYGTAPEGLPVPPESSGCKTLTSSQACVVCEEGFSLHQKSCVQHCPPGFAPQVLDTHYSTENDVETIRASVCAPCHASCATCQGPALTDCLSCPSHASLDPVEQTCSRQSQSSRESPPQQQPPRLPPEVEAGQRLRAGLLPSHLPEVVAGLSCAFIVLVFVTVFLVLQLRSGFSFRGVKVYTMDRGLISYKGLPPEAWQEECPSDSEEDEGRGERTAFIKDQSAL

As to `C[C@H]1[C@H]2Cc3ccc(O)cc3[C@]1(C)CCN2CCc1ccccc1`, the Potency result (with Furin (Homo sapiens); in experiment [2]; in experiment [3]) was “inactive” throughout. Further, the compound was classed as inactive in experiment [1]. Moreover, the Potency in [4] was 47.5 µM (active). For the same compound, the max response in the experiment on KB-3-1 was -3.9%.

`CCC(=O)O[C@](Cc1ccccc1)(c1ccccc1)[C@H](C)CN(C)C`: the max response was 0.382% in experiment [5] and 0.566% with KB-3-1. In experiment [6], the Potency was 20 µM (active). Further, the Potency result with astro was “inactive”.

Regarding `C[C@@H]1[C@@H]2Cc3ccc(O)cc3[C@@]1(C)CCN2CCc1ccccc1`, the Potency in experiment [6] is 12.6 µM (active). Moreover, the Potency entry (with Furin (Homo sapiens); in [7]; in [8]; in [9]; in [2]; in experiment [3]) was “inactive” each time. Also, the Potency result in the experiment on astro was “inactive”. For the same compound, the compound was called inactive in experiment [1]. In the experiment on KB-3-1, the max response was -19%.

For `CN[C@]1(c2ccccc2Cl)CCCCC1=O`, the max response in [5] is 1.48%; in the experiment on KB-3-1, -15.2%. The Potency entry (in experiment [6]; in [10]; in the experiment on astro) was “inactive” in each case.
